# Measured values taken from the supplement of paper PMC3545927.
# The list shows a part of the results. The hit rate among all sequences tested is not known here.
# B1: HC260 (peptide)
# chain: CAGLYHVTNDAGNASASA
# B2: HC791 (peptide)
# chain: CATLGFGAYMAGNASASA
# B3: FS-1673 (peptide)
# chain: CAKSARSVRAAGNASASA
# B4: FS-2311 (peptide)
# chain: CARSRREASGAGNASASA
# B5: FS-2643 (peptide)
# chain: CARARRDPRAAGNASASA
# B6: FS-3210 (peptide)
# chain: CARSRRPADTAGNASASA
# B7: FS-1389 (peptide)
# chain: CAQPARSVRLAGNASASA
# B8: FS-1573 (peptide)
# chain: CASSSRDPRAAGNASASA
# B9: FS-3116 (peptide)
# chain: CARVCRCARAAGNASASA
# B10: FS-811 (peptide)
# chain: CAKPAKSARSAGNASASA
# B11: HC1444 (peptide)
# chain: CAVQPEKGGRAGNASASA
# B12: HC1803 (peptide)
# chain: CADAMEECSQAGNASASA
# Biological target: furin, P09958
# Assay: furin cleavage Z-score vs untreated control; higher = more cleavage, active = 3.5 or more, inactive = 1 or less, 8 variable residues between constant flanks
# Outline: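 The cleavage Z-score is the log read count relative to furin-free reactions, lowess-adjusted and scaled by median absolute deviation. Counts came from sequencing DNA released from bead-bound 8-mer peptide–cDNA fusions after digestion with purified furin for 7.5, 15 or 30 min.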
# 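Note: purified furin at 1:10 enzyme:substrate in 50 mM HEPES pH 7.5.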
# Sequence of furin, P09958 (P09958 whole entry): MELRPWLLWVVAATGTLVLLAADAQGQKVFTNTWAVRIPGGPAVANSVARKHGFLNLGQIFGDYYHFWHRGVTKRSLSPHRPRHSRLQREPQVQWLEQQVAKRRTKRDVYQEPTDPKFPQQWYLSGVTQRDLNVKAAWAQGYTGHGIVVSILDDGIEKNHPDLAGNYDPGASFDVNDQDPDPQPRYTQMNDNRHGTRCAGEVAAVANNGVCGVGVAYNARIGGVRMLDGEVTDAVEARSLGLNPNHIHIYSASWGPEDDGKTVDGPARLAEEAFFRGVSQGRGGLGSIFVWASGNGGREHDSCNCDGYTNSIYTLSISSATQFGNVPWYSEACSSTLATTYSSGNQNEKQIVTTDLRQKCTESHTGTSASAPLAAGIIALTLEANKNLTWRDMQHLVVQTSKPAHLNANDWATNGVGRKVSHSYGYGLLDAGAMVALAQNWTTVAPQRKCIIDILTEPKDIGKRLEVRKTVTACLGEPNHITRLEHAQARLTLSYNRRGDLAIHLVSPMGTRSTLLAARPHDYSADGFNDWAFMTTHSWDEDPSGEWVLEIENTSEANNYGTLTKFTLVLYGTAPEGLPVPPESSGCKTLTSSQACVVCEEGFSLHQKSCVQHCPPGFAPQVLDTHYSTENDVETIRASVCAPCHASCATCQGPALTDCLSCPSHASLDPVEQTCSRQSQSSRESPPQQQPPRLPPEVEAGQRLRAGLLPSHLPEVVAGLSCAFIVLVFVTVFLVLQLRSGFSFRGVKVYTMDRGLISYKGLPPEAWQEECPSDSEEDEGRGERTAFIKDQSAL
Sequence,furin cleavage Z-score (7.5 min),furin cleavage Z-score (15 min),furin cleavage Z-score (30 min)
B1,0.615 (inactive),-1.34 (inactive),-0.664 (inactive)
B2,0.163 (inactive),-1.28 (inactive),0.49 (inactive)
B3,6.74 (active),6.73 (active),7 (active)
B4,3.7 (active),2.31,2.33
B5,9.64 (active),9.59 (active),9.18 (active)
B6,-0.916 (inactive),-0.606 (inactive),-2.54 (inactive)
B7,-0.0259 (inactive),0.85 (inactive),0.452 (inactive)
B8,-1.14 (inactive),0.526 (inactive),1.07
B9,5.97 (active),5.83 (active),6.08 (active)
B10,-0.364 (inactive),-0.316 (inactive),0.253 (inactive)
B11,-2.15 (inactive),-2.12 (inactive),-0.412 (inactive)
B12,-1.34 (inactive),0.113 (inactive),-0.929 (inactive)
